Assay outcomes deposited in PubChem by Buhrlage Lab, Dana-Farber Cancer Institute and Novartis Institutes for BioMedical Research (Cambridge, Mass).
Sampled rows, rich in hits. Any-hit rate of the full collection: about 14%.
USP8 inh: inhibitors of human USP8 deubiquitinase; inhibition, % at 20 µM; purified USP8, Ub-rhodamine cleavage fluorescence, 30 min; 4.2% of 47,000 active
Target sequence (P40818 whole entry, looked up): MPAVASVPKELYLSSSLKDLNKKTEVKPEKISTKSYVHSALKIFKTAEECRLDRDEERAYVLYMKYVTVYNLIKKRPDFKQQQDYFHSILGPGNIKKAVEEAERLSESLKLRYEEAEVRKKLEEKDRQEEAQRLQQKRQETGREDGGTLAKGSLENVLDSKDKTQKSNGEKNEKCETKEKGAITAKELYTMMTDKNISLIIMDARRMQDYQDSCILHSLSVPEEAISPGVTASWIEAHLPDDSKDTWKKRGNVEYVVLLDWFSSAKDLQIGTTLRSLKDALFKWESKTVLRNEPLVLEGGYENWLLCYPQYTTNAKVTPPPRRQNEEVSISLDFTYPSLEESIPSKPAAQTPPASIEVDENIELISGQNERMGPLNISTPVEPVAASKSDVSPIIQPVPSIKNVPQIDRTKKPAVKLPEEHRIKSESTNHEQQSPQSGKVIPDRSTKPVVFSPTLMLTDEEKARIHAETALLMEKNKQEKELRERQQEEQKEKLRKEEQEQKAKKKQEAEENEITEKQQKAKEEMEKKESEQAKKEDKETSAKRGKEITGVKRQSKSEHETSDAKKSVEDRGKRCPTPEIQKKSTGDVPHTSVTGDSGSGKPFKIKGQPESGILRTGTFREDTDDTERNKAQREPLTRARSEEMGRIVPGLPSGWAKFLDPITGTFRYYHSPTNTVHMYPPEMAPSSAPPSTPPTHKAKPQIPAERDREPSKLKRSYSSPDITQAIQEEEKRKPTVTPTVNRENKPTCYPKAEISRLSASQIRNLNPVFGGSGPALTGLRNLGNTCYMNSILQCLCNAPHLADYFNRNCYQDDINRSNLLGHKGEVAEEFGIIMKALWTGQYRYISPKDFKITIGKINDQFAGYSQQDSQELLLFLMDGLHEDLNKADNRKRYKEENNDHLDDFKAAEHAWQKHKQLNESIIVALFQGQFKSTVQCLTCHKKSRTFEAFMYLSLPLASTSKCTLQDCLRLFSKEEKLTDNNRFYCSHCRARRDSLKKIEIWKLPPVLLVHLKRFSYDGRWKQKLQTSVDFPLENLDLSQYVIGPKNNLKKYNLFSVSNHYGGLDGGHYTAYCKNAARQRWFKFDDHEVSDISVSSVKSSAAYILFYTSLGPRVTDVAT
USP10 block: blocks human USP10 ubiquitin-rhodamine cleavage; Q14694; purified USP10, Ub-rhodamine fluorescence, 60 min; AID 1645856; inhibition, % at 20 µM; 1.1% of 47,000 active
USP17 block: human USP17-like deubiquitinase inhibition | 6.5% of 47,000 active | A8MUK1 | inhibition, % at 50 µM | purified USP17, Ub-rhodamine cleavage fluorescence, 3 h
USP30 inh: blocks human USP30 ubiquitin-rhodamine cleavage | Q70CQ3 | purified USP30, Ub-rhodamine cleavage fluorescence | inhibition, % at 25 µM | 5.3% of 47,000 active
USP28 block: blocks human USP28 ubiquitin-rhodamine cleavage; inhibition, % at 25 µM; purified USP28, Ub-rhodamine cleavage fluorescence, 30 min; 3% of 47,000 active
The depositor's hits bear a star; i = inactive; nt = not tested or not shown. Cut-off read from the data, not from the text of the source: active = inhibition above about 30%; inactive = the rest.

SMILES	USP8 inh	USP10 block	USP17 block	USP30 inh	USP28 block
CCn1cc(S(=O)(=O)NCc2cc(F)cc(F)c2)c2cccnc21	48*	8	37*	-44	11
O=C(CCCCCn1c(=O)[nH]c2ccccc2c1=O)NCc1ccccc1Cl	28	2	25	48*	19
CNc1ccccc1C(=O)NCCc1ccncc1	-25	-3	0	-25	2
O=c1cc(CN2CCN(Cc3ccccc3)CC2)c2cc3c(cc2o1)CCC3	-9	-1	-20	-4	-22
C=C1CO[C@]2(O)C[C@H](C)[C@H]3C[C@H](O)C(C)=C[C@@H]3[C@]12O	-4	-3	-17	-1	1
Cc1ccc(C(C(=O)NC2CCCCC2)N(Cc2ccc3c(c2)OCO3)C(=O)CCCC(=O)Nc2ccccn2)cc1 (centres undefined)	9	3	9	18	15
CC(C)Cn1c(=O)c2ccccc2n2c(CCC(=O)NCC3CCCO3)nnc12 (centres undefined)	11	3	10	35*	3
N#Cc1ccc(Cl)cc1NC(=O)CN1C(=O)c2ccccc2S1(=O)=O	-14	0	11	18	4
CN(Cc1ccccc1)c1ncc(-c2ccc(OC(F)(F)F)cc2)cn1	5	8	3	-1	-3
COc1ccc(NC(=O)Cc2csc(NC(=O)c3ccco3)n2)cc1Cl	24	-4	49*	26	21
CN(C)c1ccc(-c2noc(C(=O)NCc3ccncc3)n2)cc1	13	2	10	31*	26
CC(=O)Nc1ccc(-n2cnc(C(=O)NC(C)c3ccc(F)cc3)c2)nc1 (centres undefined)	9	5	7	17	6
Cc1ncccc1NC(=O)c1nc2c(s1)CCCN2C(=O)C1CC1	-40	-3	-13	0	0
O=C(NCc1ccccc1)C(Cc1ccccc1)NS(=O)(=O)c1ccc2c(c1)OCCO2 (centres undefined)	31*	10	86*	52*	56*
Cc1cc(C)c(NC(=O)Cn2c(=O)n(CCC(=O)NCc3ccc4c(c3)OCO4)c(=O)c3sccc32)c(C)c1	27	57*	75*	27	49*
Cc1ccccc1CNC(=O)CCn1cnc2c(-c3ccccc3)noc2c1=O	38*	6	-9	43*	6
NCCCC(N)CC(=O)NCCCC(N)CC(=O)NCCCC(N)CC(=O)NCCCC(N)CC(=O)NCCCC(N)CC(=O)NCCCC(N)CC(=O)NC1C(NC2=N[C@@H]3C(=O)NC[C@@H](O)[C@H]3N2)OC(CO)C(OC(N)=O)C1O (some centres undefined)	-5	-3	1	32*	23
Cc1ccc(-c2nnc(-n3ncc(C#N)c3N)c3ccccc23)cc1C	0	1	62*	0	12
Cc1ccc(/C=C/C(=O)CCc2c(Cl)cccc2Cl)cc1	12	13	6	-3	-17
O=S(=O)(c1ccccc1)N1CCC2(CC1)NCCN=C2NCc1cc(F)cc(F)c1	16	5	10	33*	17
Cc1noc(-c2cccc(=O)n2CC(=O)Nc2ccc(C)c(F)c2)n1	14	2	9	31*	9
O=C(CCC1=NS(=O)(=O)c2ccccc2N1)NCc1ccc(F)cc1	-7	-2	-13	-2	-6
COc1cc2c(c(OC)c1OC)-c1ccc(N3CCN(Cc4ccc5c(c4)OCO5)CC3)c(=O)cc1[C@@H](NC(C)=O)CC2	45*	-9	0	-19	0
O=C1CC(C(=O)Nc2ccc3c(c2)OCO3)N=C(Nc2ccccc2)N1 (centres undefined)	0	3	2	10	-1
CNc1cc(C)nc(C2CN(C(=O)c3ccc(C)n(C)c3=O)CCO2)c1 (centres undefined)	-34	0	8	32*	4
SMILES	USP8 inh	USP10 block	USP17 block	USP30 inh	USP28 block
COc1cccc(N2C(=O)N(CC(=O)NCc3ccc(Cl)cc3)c3ccccc3S2(=O)=O)c1	11	19	79*	43*	5
CN1CCCC12CCCN(C(=O)c1ccc(Cl)cc1)C2 (centres undefined)	-51	3	-4	-3	-11
Cc1ccc(NC(=O)N2C[C@@H]3C[C@H](NS(C)(=O)=O)[C@H]2C3)c(C)c1	0	3	13	16	1
CCCc1ccc(S(=O)(=O)Nc2ccccc2F)cc1	15	12	26	32*	23
Cc1nn(-c2ccccc2)c(C)c1S(=O)(=O)Nc1cccnc1	-8	2	-71	-13	-9
Fc1ccc(-c2cnc(N3CCN(c4ccccn4)CC3)nc2)cc1	17	-6	19	31*	8
O=C(Nc1ccc(F)c(Cl)c1)c1ccc(N2CCCCS2(=O)=O)cc1Cl	0	7	3	0	52*
CN1C[C@@H](NC(=O)Nc2ccc(Cl)cc2)C[C@H]1c1nc(-c2cncnc2)no1	-6	-1	-1	7	-6
Cc1c2c(nc3ccccc13)-c1ccccc1CC2	16	4	5	-22	55*
Cc1cccc(NC(=O)Cn2c(=O)n(-c3cc(C)cc(C)c3)c(=O)c3sccc32)c1	25	19	12	24	3
O=C(/C=C/c1ccc2c(c1)OCO2)CCc1c(Cl)cccc1Cl	20	5	19	21	6
CSc1ccc(C(=O)Nc2nc(-c3ccncc3)cs2)cc1	44*	1	24	5	7
Cc1ccc(Cn2nnc3c(=O)[nH]c(C4CCN(S(=O)(=O)c5ccc(S(=O)(=O)NC6CCCCC6)cc5)CC4)nc32)cc1	-20	24	0	14	22
CCc1ccccc1NC(=O)c1cc(-c2ccccn2)n[nH]1	6	5	73*	38*	13
Cc1nc2cc(N3CC(C(=O)Nc4ccc(F)cc4C)CC3=O)ccc2o1 (centres undefined)	22	0	63*	76*	16
CCOc1ccc(-c2nnc(NC(=O)C3CCN(S(=O)(=O)c4ccc5c(c4)CCC5)CC3)o2)cc1	-120	44*	9	28	12
C(=C\c1ccccc1)/CSc1nnc(-c2ccco2)o1	-2	5	19	9	32*
COc1cccc(C(=O)Cn2c(=O)n(CCCC(=O)NCc3ccco3)c(=O)c3ccc(Cl)cc32)c1	10	24	18	19	0
CCC=C1C=C(NCCOCCO)n2nc3nc(C)cc(C)c3c2N1	-24	-10	-53	-187	-37
CCN1CCN(c2ccc(NC(=O)COc3cccc(C)c3)cc2)CC1	1	-2	19	32*	12
CC(C)c1nc(CNC(=O)C2CCCCC2)no1	25	-1	37*	10	6
CC(=O)c1sc(NS(=O)(=O)c2ccc(C)cc2)nc1-c1ccccc1	9	2	21	19	15
COc1ccccc1CNC(=O)c1cc(N(C)C)n2nccc2n1	-2	-2	-44	-13	-4
Cc1ccc(NC(=O)C2C3C=CC4(O3)C2C(=O)N(CCc2ccccc2)C4C(=O)NC2CCCCC2)cc1Cl (centres undefined)	34*	25	26	7	7
O=C1O[C@@H]2C[C@H]3C[C@@H]2[C@@H]1[C@H]3C(=O)N1CCN(c2ccc(Cl)cc2)CC1	3	0	2	17	8
CC1CC(=O)Nc2cc(S(=O)(=O)Nc3ccc(F)cc3F)ccc2S1 (centres undefined)	-5	0	6	-14	-3
